From PubChem BioAssay (NCATS) come the findings set out here.

Assay [1] is described as follows: AP1 Signaling Pathway (AID 357; active means well fitted curve in either direction with a large enough effect, not every such curve was filed as active; further: on the % scale 0 is the no-effect control and ±100 the full control effect). To be noted: ME-180 AP-1-bla reporter, EGF-induced, beta-lactamase ratio, 5 h; at 38 µM (top of the series). The essentials: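 AP-1-bla ME-180 cells with beta-lactamase reporter under AP-1 response element, stimulated with EC50 EGF; compounds titrated, 5 hours at 37 degrees Celsius. CCF4 read at 460/530 nm ratio; positive and negative modulators judged by AC50.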

Assay [2] addresses Cytochrome P450 1A2 (Homo sapiens) (UniProt P05177). Description: p450-cyp1a2 (AID 410; calls by dose curve). To be noted: recombinant CYP1A2, luciferin-ME demethylation, luminescence; series mostly up to 57 µM. The essentials:
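Human CYP1A2 (20nM) demethylated Luciferin-ME at its Km (100uM) in 100mM KPO4. After 10 min compound preincubation, NADPH regeneration ran the reaction 60 min at room temperature. Luciferin was read by luminescence, normalized to 57 uM furafylline.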

Assay [3] in a line: NFAT Signaling Pathway (AID 444; active means well fitted curve in either direction with a large enough effect, not every such curve was filed as active;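 further: carbachol stimulus at about its EC50 of 1 µM final; on the % scale 0 is the no-effect control and ±100 the full control effect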). To be noted: Jurkat NFAT-bla M1, carbachol, beta-lactamase ratio, 5 h; at 38 µM (top of the series). The procedure, abridged:
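Jurkat cells carrying an NFAT-driven β-lactamase reporter and co-transfected muscarinic M1 receptor were treated with compound plus carbachol (1 uM final, an EC50 level) for 5 h at 37 °C. CCF4 loading followed for 1 h at RT; 460/530 nm ratio gave %activity.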

Assay [4] in a line: Stat Signaling Pathway (AID 446; active means well fitted curve in either direction with a large enough effect, not every such curve was filed as active;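 further: ME-180 cervical cancer cells given 40 pM IL-6 alongside compound; SIE-controlled beta-lactamase reporter measured as 460/530 nm FRET emission ratio; on the % scale 0 is the no-effect control and ±100 the full control effect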). The note with it: ME-180 SIE beta-lactamase reporter, IL-6 stimulated, 5 h; at 38 µM (top of the series). The essentials: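 Reporter line: ME-180 cervical carcinoma, SIE-beta-lactamase. Treatment: compound with 40 pM IL-6, 5 hrs, 37 C, in low-serum OPTI-MEM with 10 mM HEPES pH 7.3. Detection: 460/530 nm fluorescence.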
For assay [5], the target named is Glucocorticoid receptor (Homo sapiens) (UniProt P04150). Description: GR-GFP Redistribution (AID 450;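 active means compounds whose dose series gives a full or clear partial fitted curve of increased nuclear translocation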; further: potency means the concentration at half of the fitted maximal effect). To be noted: U2OS GR-GFP nuclear translocation, laser cytometry, 2 h.
Assay [6] shares this target. Nature of the assay: GR-EFC Redistribution (AID 451; calls by dose curve; further: potency means the concentration at half of the fitted maximal effect). To be noted: CHO-K1 GR-EFC translocation, beta-gal luminescence, 2 h. The essentials:
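CHO-K1 cells stably expressing nuclear-localized β-gal enzyme acceptor and GR fused C-terminally to the enzyme donor fragment; ligand-driven nuclear translocation restores β-gal by complementation. Compounds titrated up to 46 uM final, 2 h at 37 °C; luminescence read.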

Assay [7] concerns the target Mitogen-activated protein kinase 10 (Mus musculus) (UniProt Q61831). Nature of the assay: JNK3 AlphaScreen Assay (AID 530; active means well fitted curve in either direction with a large enough effect, not every such curve was filed as active;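 further: kinase came from lysate of stimulated human HepG2 cells; signal reports phosphorylation of biotinylated GST-cJun 1-79 at Ser73 with 10 µM ATP; on the % scale 0 is the no-effect control and ±100 the full control effect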). To be noted: JNK3 lysate, c-Jun phosphorylation; series mostly up to 57.1 µM. The procedure, abridged:
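JNK3 came from HepG2 lysates pre-activated with IL-1beta and TNF-alpha and phosphorylated biotinylated GST-cJun (1-79) at 10 uM ATP, pH 7.6, room temperature. Compounds were titrated. AlphaScreen signal used anti-phospho-cJun (Ser73) antibody.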
A general note: Alpha assays give light when donor and acceptor beads are brought close together.

The target in assay [8] is 3',5'-cyclic-AMP phosphodiesterase 4B (Homo sapiens) (UniProt Q07343). Description: qHTS Assay for Inhibitors of PDE-IV (AID 607; active means well fitted activation curve with a large enough effect in the main read-out, with a control signal flat, not every such curve was filed as active; further: % of control where 0% means no effect). The note with it: HEK293 ACTOne CNG channel cells, membrane potential fluorescence; series mostly up to 22.9 µM. The procedure, abridged: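 Cell-based read-out of cAMP via a modified cyclic nucleotide-gated channel and membrane potential dye (535/590 nm) in HEK293 cells expressing PDE4 endogenously. Compounds tested up to 22.9 uM final; 100 uM RO 20-1724 reference.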

The target in assay [9] is Guanine nucleotide-binding protein G(i) subunit alpha-1 (Homo sapiens) (UniProt P63096). Nature of the assay: qHTS Assay for Inhibitors of RGS12 GoLoco Motif Activity (Green Fluorophore) (AID 879).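 Further: 0% = labeled peptide with Gαi1 and full inhibition = labeled peptide alone without protein; negative values mean loss of peptide binding seen as reduced polarization.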 To be noted: Galphai1/FITC-RGS12 GoLoco peptide, fluorescence polarization; series mostly up to 57.1 µM. The procedure, abridged: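 Fluorescence polarization assay: 50 nM Gαi1 with 10 nM FITC-labeled RGS12 GoLoco peptide in 10 mM Tris pH 7.5, 150 mM NaCl, 0.1 mM GDP, 0.05% NP40, 10 min at room temperature with compound.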
A general note: Quantitative high-throughput screening tests each substance at several concentrations.

The nature of assay [10]: qHTS Assay for Identification of Small Molecule Agonists for Thrombopoietin (TPO) Signaling Pathway (AID 917). Further: on the % scale 0 is the no-effect control and ±100 the full control effect. The note with it: TPO signaling pathway reporter cells, agonist qHTS, stimulated with TPO at its EC50; series mostly up to 38.5 µM. The essentials: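 Luminescence from a Glycoprotein IIb promoter–driven luciferase reporter served as read-out in murine Ba/F3 cells carrying the human TPO receptor. Cells, deprived of IL-3 overnight, received compounds with 26 pM TPO and were incubated 24 hrs at 37 C.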

The target of assay [11] is Muscarinic acetylcholine receptor M1 (Rattus norvegicus) (UniProt P08482). Nature of the assay: qHTS Assay for Antagonists of Acetylcholine Muscarinic M1 Receptor: Measurement of IP-One Response (AID 944). Further: nearly all actives have a fitted effect of over 75% in size. The note with it: CHO-M1 cells, IP-One HTRF, antagonist mode; series mostly up to 46.1 µM. The essentials:
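CHO cells expressing rat M1 receptor, recovered overnight, were pre-incubated 10 min with compound, then stimulated 30 min with carbachol at EC80 (200 nM) in LiCl-containing buffer, pH 7.4. IP1 accumulation was read by HTRF (620/665 nm).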

Assay [12] concerns the target Pyruvate kinase (Leishmania mexicana) (UniProt Q27686). Nature of the assay: qHTS Validation Assay for Inhibitors of Leishmania Mexicana Pyruvate Kinase (AID 945).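 Further: 0% = DMSO only neutral control wells.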 The note with it: purified L. mexicana pyruvate kinase, enzyme activity, E451W mutant enzyme; series mostly up to 57.5 µM. The procedure, abridged: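 Read-out: luminescence from PKLight stop/detection reagent, data normalized to DMSO. Reaction: 0.2 nM E451W LmPYK, 0.5 mM PEP, 0.1 mM ADP, pH 7.2, 1 h room temperature.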

Assay [13] deals with Pyruvate kinase PKM (Homo sapiens) (UniProt P14618). Nature of the assay: qHTS Assay for Activators of Human Muscle Pyruvate Kinase (AID 954; active means well fitted curve in the direction sought with a large enough effect, not every such curve was filed as active;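 further: 0% = uninhibited enzyme and -100% = no enzyme or full thiadiazolimine inhibition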). To be noted: purified human muscle pyruvate kinase, luciferase-coupled luminescence, 1 h; series mostly up to 57.5 µM. The essentials:
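Human PKM2 activity is measured as ATP generation, detected by luciferase-coupled luminescence. The enzyme (0.1 nM) acts on 0.5 mM PEP and 0.1 mM ADP for 1 h at ambient temperature; data are normalized to uninhibited and full-inhibition wells.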

For assay [14], the target named is alpha-glucosidase (Oryza sativa, rice) (UniProt Q653V4). Description: Counterscreen for Glucocerebrosidase Inhibitors: qHTS Assay for Rice alpha-Glucosidase at pH 5.0 (AID 997).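 Further: 0% = full activity with enzyme and -100% = basal without enzyme.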 To be noted: rice alpha-glucosidase enzyme activity; series mostly up to 76.9 µM. The procedure, abridged:
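Rice alpha-glucosidase (4 nM final) with 400 uM 4-methylumbelliferyl-alpha-D-glucopyranoside in citrate buffer pH 5.0, 20 min at room temperature, stopped at pH 10; fluorescence 365/440 nm, compounds 0.7 nM–77 uM, AC50 from Hill fits.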
In general terms: A counterscreen serves to expose hits that act by an unwanted route or on another target.

The nature of assay [15]: Validation of Assay for Modulators of Lamin A Splicing (AID 1459; active means well fitted curve in the direction sought with a large enough effect in the signal ratio; the % refers to the signal ratio;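 further: cells exposed to compound for two days before reading; 0% is about no effect; ratio rise marks activators and ratio drop marks inhibitors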). The note with it: Lamin A splicing dual RFP/GFP fluorescence reporter; series mostly up to 9.22 µM. The essentials: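 HeLa S3 lamin A-EGFP/DsRed2 stable clone, 600 cells/well, Opti-MEM 2% FBS; compounds by pin tool; 48 hrs, 37 °C/5% CO2; Acumen 488 nm scan, objects 10-100 um; GFP/RFP intensity ratio.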
Assay [16] is described as follows: qHTS Assay for Lipid Storage Modulators (AID 1519; calls by dose curve). To be noted: Drosophila S3 cells, BODIPY lipid droplet/cell ratio, laser cytometry, cells loaded with oleic acid. The procedure, abridged: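 Cells seeded at 5,000 per well were treated with compounds over a concentration series and loaded with oleic acid (400 uM, as added). Lipid droplet fluorescence (488 nm excitation, 500-530 nm channel) was read by laser-scanning cytometry and normalized to 20 uM Triacsin C.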

The target of assay [17] is DNA repair nuclease/redox regulator APEX1 (Homo sapiens) (UniProt P27695). Description: qHTS Validation Assay for Inhibitors of the Human Apurinic/apyrimidinic Endonuclease 1 (APE1) (AID 1705). To be noted: purified APE1 endonuclease activity, fluorescence, titration; series mostly up to 57.1 µM. The procedure, abridged: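 qHTS, 1536-well. APE1 + cpd 15 min RT → 50 nM TAMRA/BHQ-2 THF-abasic dsDNA substrate → kinetic fluorescence, 3 reads/60 s; delta(read3−read1) = reaction progress. No-enzyme buffer = negative control.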

Assay [18] in a line: Counterscreen for APE1 Inhibitors: Fluorescent Dye Displacement Validation Assay (AID 1707).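 Further: plate controls were ThO with dsDNA and no compound for no effect and ThO without dsDNA for full effect.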 The note with it: fluorescent dye displacement from DNA; series mostly up to 57.1 µM. The essentials:
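Compounds are scored by their ability to displace Thiazole Orange (250 nM) from a 50 nM TAMRA-tagged duplex bearing a tetrahydrofuran abasic site. Buffer is 50 mM Tris-HCl pH7.5, 50mM NaCl, 2 mM MgCl2, 0.01% Tween-20.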

Results filed as inconclusive are left out. Active and inactive are the calls of the source. Unless noted, the call rests on the fitted dose curve; in most records, active means well fitted curve in the direction sought with a large enough effect; inconclusive means small, poorly fitted or top-dose-only effect, or another doubt; inactive means no such curve, though single readings can be large; an effect the other way counts as inactive or inconclusive. A value given as a limit tells only on which side of the number the result lay.

Sequence of Glucocorticoid receptor (Homo sapiens) (P04150 whole entry, looked up): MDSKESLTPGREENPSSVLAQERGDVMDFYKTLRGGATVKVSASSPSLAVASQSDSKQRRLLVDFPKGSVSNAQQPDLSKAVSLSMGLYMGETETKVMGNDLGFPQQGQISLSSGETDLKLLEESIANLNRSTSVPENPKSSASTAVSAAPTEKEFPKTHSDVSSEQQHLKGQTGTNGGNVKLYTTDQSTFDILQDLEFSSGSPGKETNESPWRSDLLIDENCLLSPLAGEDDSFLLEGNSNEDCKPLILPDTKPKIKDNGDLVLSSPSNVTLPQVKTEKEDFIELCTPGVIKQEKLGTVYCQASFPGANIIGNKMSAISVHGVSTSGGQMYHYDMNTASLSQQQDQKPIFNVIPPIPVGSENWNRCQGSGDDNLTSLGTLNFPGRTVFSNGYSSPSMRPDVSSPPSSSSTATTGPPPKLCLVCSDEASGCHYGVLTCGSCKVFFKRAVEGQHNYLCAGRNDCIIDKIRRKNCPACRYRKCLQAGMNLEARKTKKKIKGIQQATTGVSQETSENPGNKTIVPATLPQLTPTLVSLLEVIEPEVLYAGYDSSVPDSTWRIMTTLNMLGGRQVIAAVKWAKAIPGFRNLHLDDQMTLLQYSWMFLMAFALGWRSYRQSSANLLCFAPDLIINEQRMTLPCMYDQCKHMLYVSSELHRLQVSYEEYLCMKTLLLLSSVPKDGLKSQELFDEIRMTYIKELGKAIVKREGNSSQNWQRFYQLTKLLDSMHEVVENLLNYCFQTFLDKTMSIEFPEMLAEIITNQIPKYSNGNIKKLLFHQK
Sequence of 3',5'-cyclic-AMP phosphodiesterase 4B (Homo sapiens) (Q07343 whole entry, looked up): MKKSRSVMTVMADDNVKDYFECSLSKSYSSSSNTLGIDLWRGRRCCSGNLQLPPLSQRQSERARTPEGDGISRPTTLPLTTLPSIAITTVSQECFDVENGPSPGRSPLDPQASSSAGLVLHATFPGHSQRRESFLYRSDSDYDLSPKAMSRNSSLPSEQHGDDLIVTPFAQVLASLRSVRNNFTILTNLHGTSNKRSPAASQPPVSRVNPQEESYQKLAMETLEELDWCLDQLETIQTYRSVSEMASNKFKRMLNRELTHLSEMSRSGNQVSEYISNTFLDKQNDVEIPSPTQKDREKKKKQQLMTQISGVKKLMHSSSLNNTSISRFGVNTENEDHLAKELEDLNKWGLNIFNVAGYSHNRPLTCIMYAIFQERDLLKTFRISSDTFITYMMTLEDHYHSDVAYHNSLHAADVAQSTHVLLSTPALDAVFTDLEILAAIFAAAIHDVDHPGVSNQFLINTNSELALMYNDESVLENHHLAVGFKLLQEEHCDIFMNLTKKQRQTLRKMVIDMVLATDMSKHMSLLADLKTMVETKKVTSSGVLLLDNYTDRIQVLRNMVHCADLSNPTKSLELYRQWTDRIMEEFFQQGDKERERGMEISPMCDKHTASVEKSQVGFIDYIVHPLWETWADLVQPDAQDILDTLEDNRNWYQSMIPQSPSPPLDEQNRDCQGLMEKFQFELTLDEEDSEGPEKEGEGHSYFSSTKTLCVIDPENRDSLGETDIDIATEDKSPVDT
Sequence of Muscarinic acetylcholine receptor M1 (Rattus norvegicus) (P08482 whole entry, looked up): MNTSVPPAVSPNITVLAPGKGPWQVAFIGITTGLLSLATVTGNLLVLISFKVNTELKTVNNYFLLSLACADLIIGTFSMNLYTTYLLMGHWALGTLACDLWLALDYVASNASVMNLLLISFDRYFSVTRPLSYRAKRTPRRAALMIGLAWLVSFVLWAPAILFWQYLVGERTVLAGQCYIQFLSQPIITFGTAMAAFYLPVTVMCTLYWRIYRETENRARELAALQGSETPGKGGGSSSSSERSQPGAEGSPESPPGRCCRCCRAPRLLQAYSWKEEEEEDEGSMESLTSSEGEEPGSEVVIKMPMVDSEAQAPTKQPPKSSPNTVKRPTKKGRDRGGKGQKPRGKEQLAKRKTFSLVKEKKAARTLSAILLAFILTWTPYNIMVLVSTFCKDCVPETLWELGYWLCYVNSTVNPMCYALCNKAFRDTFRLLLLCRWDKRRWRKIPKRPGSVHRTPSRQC
Sequence of Guanine nucleotide-binding protein G(i) subunit alpha-1 (Homo sapiens) (P63096 whole entry, looked up): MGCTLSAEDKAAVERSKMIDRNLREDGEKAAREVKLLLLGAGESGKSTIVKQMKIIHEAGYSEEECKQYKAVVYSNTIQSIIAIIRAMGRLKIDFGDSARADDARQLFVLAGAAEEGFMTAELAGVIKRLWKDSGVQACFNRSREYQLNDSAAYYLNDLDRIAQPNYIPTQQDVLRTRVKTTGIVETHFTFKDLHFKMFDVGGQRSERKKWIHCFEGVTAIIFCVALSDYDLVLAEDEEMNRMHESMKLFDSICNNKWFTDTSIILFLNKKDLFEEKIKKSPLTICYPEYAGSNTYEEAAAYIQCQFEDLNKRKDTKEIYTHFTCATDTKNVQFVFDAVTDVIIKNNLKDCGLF
Sequence of Cytochrome P450 1A2 (Homo sapiens) (P05177 whole entry, looked up): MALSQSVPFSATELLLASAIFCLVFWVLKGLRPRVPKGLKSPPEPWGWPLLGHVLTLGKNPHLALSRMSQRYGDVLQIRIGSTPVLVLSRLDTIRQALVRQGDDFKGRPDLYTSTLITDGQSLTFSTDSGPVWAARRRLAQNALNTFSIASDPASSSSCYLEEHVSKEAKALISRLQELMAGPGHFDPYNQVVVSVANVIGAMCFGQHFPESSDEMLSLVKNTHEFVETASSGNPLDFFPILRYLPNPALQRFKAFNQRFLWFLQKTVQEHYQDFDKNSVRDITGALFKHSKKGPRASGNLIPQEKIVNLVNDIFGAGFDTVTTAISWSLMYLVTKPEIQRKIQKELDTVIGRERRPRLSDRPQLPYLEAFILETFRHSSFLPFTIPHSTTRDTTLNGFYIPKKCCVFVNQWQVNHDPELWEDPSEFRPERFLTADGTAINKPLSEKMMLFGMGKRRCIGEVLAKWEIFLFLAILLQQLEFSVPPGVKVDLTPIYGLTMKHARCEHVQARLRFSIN
Sequence of DNA repair nuclease/redox regulator APEX1 (Homo sapiens) (P27695 whole entry, looked up): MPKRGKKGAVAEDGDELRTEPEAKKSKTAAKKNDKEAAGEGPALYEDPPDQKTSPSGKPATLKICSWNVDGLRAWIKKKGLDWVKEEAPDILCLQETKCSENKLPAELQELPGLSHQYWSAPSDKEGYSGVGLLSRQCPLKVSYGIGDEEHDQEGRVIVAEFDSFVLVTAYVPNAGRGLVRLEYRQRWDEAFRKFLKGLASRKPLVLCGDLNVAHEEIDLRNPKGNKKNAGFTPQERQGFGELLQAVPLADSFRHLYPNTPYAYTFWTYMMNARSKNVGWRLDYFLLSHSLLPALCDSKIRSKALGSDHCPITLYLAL
Sequence of Pyruvate kinase (Leishmania mexicana) (Q27686 2-499 E452W): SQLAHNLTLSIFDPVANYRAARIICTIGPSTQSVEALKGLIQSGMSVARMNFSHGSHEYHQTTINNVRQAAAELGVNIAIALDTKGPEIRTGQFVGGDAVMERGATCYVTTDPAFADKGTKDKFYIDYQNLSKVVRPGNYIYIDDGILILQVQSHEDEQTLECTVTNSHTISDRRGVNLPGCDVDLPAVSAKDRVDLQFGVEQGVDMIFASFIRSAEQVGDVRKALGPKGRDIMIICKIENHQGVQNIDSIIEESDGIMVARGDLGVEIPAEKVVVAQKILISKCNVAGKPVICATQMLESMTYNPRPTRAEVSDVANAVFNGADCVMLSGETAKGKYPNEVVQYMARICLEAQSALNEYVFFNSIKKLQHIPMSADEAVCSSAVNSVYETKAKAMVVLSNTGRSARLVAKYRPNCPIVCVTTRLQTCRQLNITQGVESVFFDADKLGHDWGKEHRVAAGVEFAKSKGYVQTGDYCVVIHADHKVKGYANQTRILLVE
Sequence of Pyruvate kinase PKM (Homo sapiens) (P14618 whole entry, looked up): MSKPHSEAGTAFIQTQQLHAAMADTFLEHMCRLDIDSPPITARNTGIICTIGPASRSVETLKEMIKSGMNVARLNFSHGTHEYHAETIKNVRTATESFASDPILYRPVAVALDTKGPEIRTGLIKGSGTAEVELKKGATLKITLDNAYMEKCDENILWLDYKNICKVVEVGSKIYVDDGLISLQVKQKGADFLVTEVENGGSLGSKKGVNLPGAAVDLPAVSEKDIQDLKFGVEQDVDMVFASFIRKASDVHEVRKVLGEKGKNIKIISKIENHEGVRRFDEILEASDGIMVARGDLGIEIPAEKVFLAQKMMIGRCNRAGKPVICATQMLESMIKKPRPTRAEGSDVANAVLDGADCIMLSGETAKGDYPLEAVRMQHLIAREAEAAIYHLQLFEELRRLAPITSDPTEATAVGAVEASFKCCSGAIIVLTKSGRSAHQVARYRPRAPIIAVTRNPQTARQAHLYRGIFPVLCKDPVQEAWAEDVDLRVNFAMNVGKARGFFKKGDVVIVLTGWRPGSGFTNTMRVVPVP

Consider `Cc1cccc(C)c1NC(=O)C[N+](C)(C)C`, for which the activity change, negative = inhibition in assay [1] was 0.892% (inactive); in assay [3], 11.6% (inactive); in [16] (at 57.5 µM (top of the series)), -1.34% (inactive). Further, the Potency entry in assay [2], in [7], in assay [8], in [10], in assay [11] and in assay [12] was “inactive” each time. In addition, the Potency result in [17] and in [18] was “inactive” in each case. For the same compound, the activity, negative = inhibition in assay [4] is 8.11% (inactive). For the same compound, the Potency in [5] and in assay [6] was > 46 µM (inactive) in each case. Further, the compound was called inactive in [9], in [13], in assay [14] and in assay [15]. The max response in [16] (measured here: cell count channel max response) is -10.6%; in [16] (measured here: lipid channel max response), -11.6%.
